# Measurements from PubChem BioAssay AID592 (National Center for Advancing Translational Sciences (NCATS), 2007).
# Fewer than 10 of roughly 59,000 compounds were called active. The rule behind the calls is not given here. Only a sample is shown.
# Test: qHTS Assay for Spectroscopic Profiling in A647 Spectral Region
# Settings: Compound fluorescence, A647 channel (570/671 nm), Tris buffer; stronger effect = higher value
# From the text: NIH Molecular Libraries Screening Centers Network [MLSCN] NIH Chemical Genomics Center [NCGC] […] Occasionally, the artifactual effect may originate from the compounds own spectral or other biophysical properties which generally tend to track its assay concentration. Pre-screening/profiling the library with respect to the compounds spectral properties should help one exclude false positives early on. While the most informative fluorescent profiling data set is obtained by performing a full excitation and emission scan of each well by using a monochromator-based plate reader, such an approach is practical only on a very limited scale as scanning each well requires long time. An alternative approach, applied here, is to perform plate reader scans using selected excitation and emission wavelength pairs to generate a multidimensional relational database that correlates compound concentration and the respective relative fluorescence intensity at a given wavelength set. A standard curve of Alexa 647 (A647) present on each plate as six-point concentration series, was used to compute a normalized fluorescence response, termed dye-equivalent concentration, for each compound at each concentration.
# NCGC Assay Protocol Summary: Buffer: 100 mM Tris buffer, pH 8.0 Dye standard plate: The wells in columns 1 through 4 of a Kalypsys polypropylene 1536-well compound plate were filled with standard solutions of fluorophore corresponding to the spectral region of interest. Solutions of A647 were placed in the following wells: AC1, AD1: 3 mM, AC2, AD2: 300 uM, AC3, AD3: 30 uM, AC4, AD4: zero (DMSO), AE1, AF1: 3 uM, AE2, AF2: 900 nM, AE3, AF3: 300 nM, AE4, AF4: zero (DMSO). Assay Steps: Six uL of buffer were dispensed to 1536-well Greiner black plates. Compounds and dye standards (23 nL) were transferred via Kalypsys PinTool. The plates were incubated for 15 min at room temperature, and then read on ViewLux (Perkin-Elmer) High-throughput CCD imager using 570 nm and 671 nm excitation and emission filter set. Keywords: NIH Roadmap, MLSCN, MLI, MLSMR, qHTS, NCGC, A647, A-647, Fluorescent Profiling.
row,SMILES,max dye-equivalent concentration
1,O=C1c2ccccc2C(=O)N1CCCSc1ccccc1,1 nM (inactive)
2,Cc1ccc(NC(=O)C2CCCN(S(=O)(=O)c3c(C)noc3C)C2)c(C)c1 (stereo not given),5.9 nM (inactive)
3,CCCNS(=O)(=O)c1ccc(CCC(=O)NCc2cccnc2)cc1,46 nM (inactive)
4,Cn1c(=O)[nH]c(=O)c2c1nc(CN(Cc1ccccc1)Cc1ccccc1)n2CCN1CCOCC1,2 nM (inactive)
5,CCn1c(=O)cc(SCC(=O)NCc2ccc3c(c2)OCO3)c2ccccc21,34 nM (inactive)
6,CCc1cc2c(=O)c(-c3ccon3)c(N)oc2cc1OC,23 nM (inactive)
7,N#Cc1cccc(NC(=O)CCC2CCCC2)c1,1 nM (inactive)
8,Cc1nnc(SCc2ccc(C(=O)c3ccc(Cl)cc3)o2)n1-c1ccccc1,1.7 nM (inactive)
9,Cn1c2ccccc2c2c(C(=O)N3CCN(c4ccc(F)cc4)CC3)cn(C3CCCC3)c(=O)c21,2.8 nM (inactive)
10,CCn1c(Cc2ccccc2)nnc1SCc1nc2ccccc2c(=O)[nH]1,3.7 nM (inactive)
11,CCCOc1ccc(-c2nc(N)n[nH]2)cc1,1 nM (inactive)
12,Cc1nnc(SCC(=O)N2CCc3ccccc32)n1-c1ccccc1,30 nM (inactive)
13,O=C(Nc1c[nH]c(=O)[nH]c1=O)Oc1ccccc1,1 nM (inactive)
14,COC(=O)c1c(NC(=O)CSc2nncs2)sc2c1CCCCC2,57 nM (inactive)
15,CCCCN(CCCC)C(=O)CCS(=O)(=O)c1ccc2c(c1)n(C)c(=O)c(=O)n2C,16 nM (inactive)
16,COc1cc(NS(=O)(=O)c2ccc(NC(C)=O)cc2)cc(OC)c1,2 nM (inactive)
17,COc1ccc(S(=O)(=O)N2CCN(c3ncnc4c(-c5ccccc5)nsc34)CC2)cc1,45 nM (inactive)
18,C#CCN1C(=O)C(O)(CC(=O)c2cc(OC)ccc2OC)c2ccccc21 (stereo not given),44 nM (inactive)
19,COc1ccc2c(c1)C(C)=CC(C)(C)N2C(=O)CNCc1ccc2c(c1)OCO2,27 nM (inactive)
20,CN(C)Cc1c(C#N)c2ccccc2n1C,1 nM (inactive)
21,CN1CCCC(OC(=O)COc2ccc(Br)cc2)C1 (stereo not given),2.1 nM (inactive)
22,Fc1ccc2nc(Nc3nc4c(s3)CCCC4)sc2c1,34 nM (inactive)
23,Cc1n[nH]c(C)c1S(=O)(=O)N1CCCC(C(=O)NCC2COc3ccccc3O2)C1 (stereo not given),15 nM (inactive)

row,SMILES,max dye-equivalent concentration
1,CCON=C1C(C)(C)C(C)(C)C(C)(C)C1(C)C,1 nM (inactive)
2,CC(C)c1ccc(N2CC(C(=O)Nc3nccs3)CC2=O)cc1 (stereo not given),1 nM (inactive)
3,Cc1nc(NC(=O)CCC(=O)O)sc1C(=O)N(C)C,1 nM (inactive)
4,Cc1nc2ncnn2c(C)c1CCC(=O)N1CCN(C(=O)c2ccco2)CC1,1 nM (inactive)
5,CN1CCc2c(sc3c2c(NCc2ccco2)nc2nnnn23)C1,1 nM (inactive)
6,CCN(C(=O)CSc1ncn[nH]1)c1cccc2ccccc12,1 nM (inactive)
7,Cc1nn(-c2ccccc2)c2sc(C(=O)N(Cc3ccco3)C(C)C(=O)NC(C)(C)C)cc12 (stereo not given),1 nM (inactive)
8,COc1ccc2c(c1)CCc1c(C(=O)Nc3c(C)n(C)n(-c4ccccc4)c3=O)noc1-2,1 nM (inactive)
9,Cc1cc2ccccc2n2c(SCC(=O)N3CCN(C(=O)c4ccco4)CC3)nnc12,3.8 nM (inactive)
10,CCSc1nc2c(c(=O)[nH]1)C(c1cccnc1)C(C(=O)OC(C)C)=C(C)N2 (stereo not given),29 nM (inactive)
11,CCOc1cc(CO)ccc1OCC(=O)N1CCCCC1,5.6 nM (inactive)
12,COC(=O)Nc1c(C)n(C)n(-c2ccccc2)c1=O,1 nM (inactive)
13,CCN(CC)C(=O)C1CCC(C)(C(=O)O)C1(C)C (stereo not given),5.6 nM (inactive)
14,O=C(O)c1c(Br)c(Br)c(Br)c(Br)c1C1c2ccc(O)cc2Oc2cc(O)ccc21,1 nM (inactive)
15,O=C(Nc1ccon1)c1cccc(Cl)c1,1 nM (inactive)
16,Cc1cccc2cc(CN(Cc3ccc4c(c3)OCO4)Cc3nnnn3C3CCCC3)c(=O)[nH]c12,1 nM (inactive)
17,COCCCn1c(CCC(=O)O)ccc1-c1ccc(F)cc1,26 nM (inactive)
18,COCCn1nnnc1CN1CCC(NC(=O)Nc2cccc(OC)c2)CC1,41 nM (inactive)
19,O=C(O)[C@@H](S)[C@H](S)C(=O)O,1.2 nM (inactive)
20,COCCCNC(=O)CSc1nc2ccc(N3CCOCC3)cc2c(=O)n1CCc1ccccc1,19 nM (inactive)
21,Cc1ccc(-c2noc(CSc3nnc(-c4ccccc4)n3C)n2)cc1,17 nM (inactive)
22,COc1ccc(C2OC(=O)CC2C(=O)NC(C)C)cc1 (stereo not given),2.6 nM (inactive)
23,Cc1cc(Cl)c(S(=O)(=O)NCC2CCCO2)cc1OCC(N)=O (stereo not given),1 nM (inactive)

row,SMILES,max dye-equivalent concentration
1,CC1(N2CCOCC2)CC2(O)C(=[N+]1[O-])CCc1nonc12 (stereo not given),31 nM (inactive)
2,Cc1ccc(C(=O)O)cc1S(=O)(=O)NCC1CCCO1 (stereo not given),1 nM (inactive)
3,O=C(c1ccncc1)N1CCC2(CCCN(C(c3ccccc3)c3ccccc3)C2)CC1,10 nM (inactive)
4,C[C@@H]1CC[C@H]2[C@H](C)[C@H]3[C@H](C[C@H]4[C@@H]5CC=C6C[C@@H](O)CC[C@@]6(C)[C@@H]5C[C@@H](O)[C@]34C)N2C1,2.4 nM (inactive)
5,Cn1nnnc1SCC(=O)N1CCN(C(c2ccccc2)c2ccccc2)CC1,1 nM (inactive)
6,CCCC(C)n1[nH]c(=O)c2c(C)cc(C)nc21 (stereo not given),16 nM (inactive)
7,N#Cc1c2c(c(-c3ccccc3)[nH]c1=O)CCCC2,55 nM (inactive)
8,Cc1ccccc1C(=O)Nc1cccc(-c2nnc(SCC(=O)O)n2C)c1,18 nM (inactive)
9,O=C(Nc1ccccc1C(=O)N1CCOCC1)C1CCC(=O)N1C1CCCC1 (stereo not given),14 nM (inactive)
10,O=S(=O)(c1ccccc1)N(CC(O)CN1CCCCC1)c1ccccc1 (stereo not given),1 nM (inactive)
11,CCC(C)(C)n1nnnc1C(c1cccs1)N1CCN(Cc2ccccc2)CC1 (stereo not given),35 nM (inactive)
12,Cc1c(C(=O)Nc2ccccc2Cl)oc2ccc(S(=O)(=O)N3CCC4(CC3)OCCO4)cc12,45 nM (inactive)
13,CCC(Oc1ccccc1)C(=O)NCc1cccnc1 (stereo not given),1.3 nM (inactive)
14,CC(C)OC(=O)c1sc2nc3c(cc2c1N)C(=O)CCC3,12 nM (inactive)
15,Cn1cc(-c2nc3cncnc3n(-c3ccccc3)c2=O)c2ccccc21,1 nM (inactive)
16,O=C(/C=N/O)Nc1ccccc1,1 nM (inactive)
17,CCOC(=O)N1CCN(S(=O)(=O)c2ccc(C(=O)Nc3ccc(F)cc3F)cc2)CC1,29 nM (inactive)
18,COc1ccccc1N1CCN(CCCCOc2ccc(F)cc2)CC1,1 nM (inactive)
19,COc1ccc2nc(N3CCCC(O)C3)c(C#N)cc2c1 (stereo not given),22 nM (inactive)
20,CCCCN(CC)CCCNC(=O)CS(=O)(=O)Cc1nc(-c2cccc(OC)c2)oc1C,1 nM (inactive)
21,COC(=O)c1ccccc1NC(=O)CN(Cc1ccccc1)S(C)(=O)=O,1 nM (inactive)
22,COc1cccc(OC)c1OCCN1CCN(C(=O)c2ccco2)CC1,1 nM (inactive)
23,Cc1cc(Cl)ccc1N1C(=O)CC(SCCC(=O)O)C1=O (stereo not given),1 nM (inactive)

row,SMILES,max dye-equivalent concentration
1,COc1ccc(CC(=O)Nc2c3c(nn2-c2cccc(Cl)c2)CS(=O)C3)cc1 (stereo not given),12 nM (inactive)
2,Cc1c(C(=O)OCc2cc(=O)n3cc(Br)ccc3n2)oc2ccccc12,28 nM (inactive)
3,CCOC(=O)N1CCN(C(=O)c2cn(C)c3ccc(S(=O)(=O)N4CCCC4)cc3c2=O)CC1,21 nM (inactive)
4,Cc1cc(NC(=O)COc2ccc(Cl)cc2Cl)n(CCC#N)n1,18 nM (inactive)
5,Cc1ccc(S(=O)(=O)NCc2cn3ccsc3n2)c(C)c1,18 nM (inactive)
6,CCOc1cc(-c2nc3cc(C)ccn3c2NCC2CCCO2)ccc1O (stereo not given),14 nM (inactive)
7,CC(C)C(C(=O)NC1CCCCC1)N(CC1CCCO1)C(=O)CNS(=O)(=O)c1ccc(F)cc1 (stereo not given),1 nM (inactive)
8,COc1ccccc1N1CCN(c2nc3ccccc3n3nnnc23)CC1,42 nM (inactive)
9,O=C(c1cccc(F)c1)N1CCC2(CC1)CCN(c1ccccc1)CC2,1.1 nM (inactive)
10,COc1ccccc1CNCc1cccs1,25 nM (inactive)
11,O=C(CN1C(=O)COc2ccccc21)NCCN1CCc2ccccc2C1,23 nM (inactive)
12,CC(C)CCNC(=O)C(C)N(C(=O)Cn1nnc(-c2ccc(F)cc2)n1)C1CCCC1 (stereo not given),1 nM (inactive)
13,CN1CCN(S(=O)(=O)c2ccc(NC(=O)c3ccco3)cc2)CC1,3.8 nM (inactive)
14,CCOC(=O)CSc1nc2sc3c(c2c(=O)[nH]1)CC(C)(C)OC3,2.2 nM (inactive)
15,Cc1cc(=O)oc(C)c1C(=O)Nc1cnc2ccccc2c1,5.4 nM (inactive)
16,CN(C)CCSc1nc(N)c2c3c(sc2n1)COC(C)(C)C3,6.7 nM (inactive)
17,Cc1ccc(C(=O)CSc2nnc(Cn3nnc4ccccc43)n2C)cc1,15 nM (inactive)
18,CCCc1cc(=O)n2[nH]c(SCc3ccccc3)nc2n1,28 nM (inactive)
19,O=C(c1ccco1)N(Cc1nc2ccccc2c(=O)[nH]1)C1CCCC1,41 nM (inactive)
20,COC(=O)[C@H](CCSC)NC(=O)Nc1ccc(OC)cc1,5.2 nM (inactive)
21,CC[N+](C)(CC)CCC[n+]1c(-c2ccccc2)c2cc(N)ccc2c2ccc(N)cc21,1.7 nM (inactive)
